# Compounds without any hit were thinned out: in the full panel of roughly 79,000, 15% have a hit. A number with no mark means an inactive call. The source made the active and inactive calls. No stated cut-off is given here; in the data, active means growth inhibition above about 70%; inactive means the rest.
# Tests used:
# [1] = NCI Yeast Anticancer Drug Screen. Data for the rad52 strain (AID 147);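 further: 0% = growth of vehicle-treated control cultures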; conditions: S. cerevisiae rad52 mutant growth inhibition, active compounds read high
# Procedure, shortened: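 Here a repair-compromised yeast strain receives each compound; its growth is then quantified and normalised to vehicle-only controls.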
# [2] = NCI Yeast Anticancer Drug Screen. Data for the wt1 strain (AID 149);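 further: 0% = growth of vehicle-treated wt1 cultures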; conditions: S. cerevisiae wt1 strain (SPY 50644) growth inhibition, active compounds read high
# Procedure, shortened: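 Readout: yeast growth inhibition, normalised to vehicle controls, in the wt1 strain exposed to test compounds.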
# [3] = NCI Yeast Anticancer Drug Screen. Data for the rad50EPP+ strain (AID 151);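 further: 0% = growth of vehicle-treated control cultures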; conditions: S. cerevisiae rad50 mutant strain, active compounds read high
# Procedure, shortened: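 Read-out is yeast growth inhibition relative to vehicle; cells used were the rad50EPP+ strain.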
# [4] = NCI Yeast Anticancer Drug Screen. Data for the mgt1 strain (AID 153); conditions: S. cerevisiae mgt1 mutant growth inhibition, active compounds read high
# Procedure, shortened: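 Measured: inhibition of mgt1 yeast growth by compound, normalized to vehicle-treated cultures.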
# [5] = NCI Yeast Anticancer Drug Screen. Data for the rad50 strain (AID 155);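 further: 0% = growth of vehicle-only cultures of the same strain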; conditions: S. cerevisiae rad50 strain growth inhibition, active compounds read high
# Procedure, shortened: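 Compounds were tested on a yeast strain with an engineered DNA damage repair alteration; the reported value is growth inhibition normalised to vehicle treatment.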
# [6] = NCI Yeast Anticancer Drug Screen. Data for the mec2-1 strain (AID 157); conditions: S. cerevisiae mec2-1 strain, active compounds read high
# Procedure, shortened: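 Using mec2-1 yeast: add compound, measure growth, express inhibition versus vehicle-treated cultures.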
# [7] = NCI Yeast Anticancer Drug Screen. Data for the rad14 strain (AID 159);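 further: 0% = growth of vehicle-treated control cultures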; conditions: S. cerevisiae rad14 strain growth inhibition, active compounds read high
# Procedure, shortened: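 Compound-treated yeast with a defined DNA-repair lesion; growth inhibition normalised to vehicle-treated cultures.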
# [8] = NCI Yeast Anticancer Drug Screen. Data for the sgs1 mgt1 strain (AID 161);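 further: 0% = growth of cultures given vehicle only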; conditions: S. cerevisiae sgs1 mgt1 strain, active compounds read high
# Procedure, shortened: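 Growth of a repair-deficient yeast mutant was monitored after compound treatment and expressed as inhibition relative to vehicle-treated cultures.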
# [9] = NCI Yeast Anticancer Drug Screen. Data for the CLN2oe strain (AID 163);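 further: 0% = growth of vehicle-only control cultures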; conditions: S. cerevisiae CLN2oe strain, active compounds read high
# Procedure, shortened: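 Whole-cell yeast growth assay. A strain engineered for altered cell-cycle control received compound, and inhibition relative to vehicle-treated cultures was recorded.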
# [10] = NCI Yeast Anticancer Drug Screen. Data for the cln2 rad14 strain (AID 165);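 further: 0% = growth equal to vehicle treated cultures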; conditions: S. cerevisiae cln2 rad14 strain, active compounds read high
# Procedure, shortened: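 Yeast strain cln2 rad14, bearing defects in cell cycle control and DNA repair, serves as the test system; values reflect growth inhibition compared with vehicle.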
# [11] = NCI Yeast Anticancer Drug Screen. Data for the bub3 strain (AID 167); conditions: S. cerevisiae bub3 mutant strain, active compounds read high
# Procedure, shortened: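 Growth of a checkpoint-deficient yeast mutant is measured after compound exposure. Values represent inhibition relative to vehicle.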
# [12] = NCI Yeast Anticancer Drug Screen. Data for the wt2 strain (AID 169);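 further: 0% = growth of vehicle-treated yeast cultures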; conditions: S. cerevisiae wt2 strain growth inhibition, active compounds read high
# Procedure, shortened: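 Treated yeast vs. vehicle-treated yeast: growth inhibition determined.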
# [13] = NCI Yeast Anticancer Drug Screen. Data for the mlh1 strain (AID 171);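 further: 0% = growth of vehicle-treated control cultures of the same strain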; conditions: S. cerevisiae mlh1 strain growth inhibition, active compounds read high
# Procedure, shortened: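 A yeast strain with a defined genetic lesion serves as the test organism. Cultures receive compound or vehicle, and growth is measured.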
# [14] = NCI Yeast Anticancer Drug Screen. Data for the sgs1 strain (AID 173);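 further: 0% = growth of vehicle-only control cultures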; conditions: S. cerevisiae sgs1 mutant, active compounds read high
# Procedure, shortened: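 A genetically defined yeast mutant is incubated with the test compound, and its growth is compared to that of the same strain given vehicle.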
# [15] = NCI Yeast Anticancer Drug Screen. Data for the mlh1 rad18 strain (AID 175); conditions: S. cerevisiae mlh1 rad18 strain growth inhibition, active compounds read high
# Procedure, shortened: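 Steps: expose repair-defective yeast to compound; measure growth; express inhibition against vehicle-treated controls.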
# [16] = NCI Yeast Anticancer Drug Screen. Data for the rad18 strain (AID 177); conditions: S. cerevisiae rad18 mutant growth inhibition, active compounds read high
# Procedure, shortened: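 Measured value is growth inhibition of a yeast strain bearing a DNA repair alteration, referenced to vehicle-treated cells.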
# [17] = at 5.0 µM (retest, dose inferred, filed as 0.5)
# [18] = at 50.0 µM (retest, dose inferred, filed as 5.0)
compound,measurement,setting,value
O=[N+]([O-])c1cc(Cl)cnc1Br,growth inhibition,[1]; at 1.2 µM,23%
same,growth inhibition,[1]; at 3.7 µM,46%
same,growth inhibition,[1]; at 11.0 µM,75% (active)
same,growth inhibition,[1]; at 33.0 µM,92% (active)
same,growth inhibition,[1]; at 100.0 µM,97% (active)
same,growth inhibition,[2]; at 1.2 µM,1%
same,growth inhibition,[2]; at 3.7 µM,4%
same,growth inhibition,[2]; at 11.0 µM,7%
same,growth inhibition,[2]; at 33.0 µM,8%
same,growth inhibition,[2]; at 100.0 µM,20%
same,growth inhibition,[3]; at 1.2 µM,35%
same,growth inhibition,[3]; at 3.7 µM,71% (active)
same,growth inhibition,[3]; at 11.0 µM,88% (active)
same,growth inhibition,[3]; at 33.0 µM,96% (active)
same,growth inhibition,[3]; at 100.0 µM,98% (active)
same,growth inhibition,[4]; at 1.2 µM,2%
same,growth inhibition,[4]; at 3.7 µM,1%
same,growth inhibition,[4]; at 11.0 µM,4%
same,growth inhibition,[4]; at 33.0 µM,12%
same,growth inhibition,[4]; at 100.0 µM,19%
same,growth inhibition,[5]; at 1.2 µM,28%
same,growth inhibition,[5]; at 3.7 µM,47%
same,growth inhibition,[5]; [17],-49%
same,growth inhibition,[5]; at 11.0 µM,81% (active)
same,growth inhibition,[5]; at 33.0 µM,90% (active)
same,growth inhibition,[5]; [18],82% (active)
same,growth inhibition,[5]; at 50.0 µM,88.5% (active)
same,growth inhibition,[5]; at 100.0 µM,98% (active)
same,growth inhibition,[6]; at 1.2 µM,6%
same,growth inhibition,[6]; at 3.7 µM,43%
same,growth inhibition,[6]; [17],22%
same,growth inhibition,[6]; at 11.0 µM,69%
same,growth inhibition,[6]; at 33.0 µM,85% (active)
same,growth inhibition,[6]; [18],70% (active)
same,growth inhibition,[6]; at 50.0 µM,76.7% (active)
same,growth inhibition,[6]; at 100.0 µM,88% (active)
same,growth inhibition,[7]; at 1.2 µM,4%
same,growth inhibition,[7]; at 3.7 µM,1%
same,growth inhibition,[7]; at 11.0 µM,10%
same,growth inhibition,[7]; at 33.0 µM,14%
same,growth inhibition,[7]; at 100.0 µM,31%
same,growth inhibition,[8]; [17],-50%
same,growth inhibition,[8]; [18],-19%
same,growth inhibition,[8]; at 50.0 µM,8.35%
same,growth inhibition,[9]; at 1.2 µM,-4%
same,growth inhibition,[9]; at 3.7 µM,-1%
same,growth inhibition,[9]; at 11.0 µM,4%
same,growth inhibition,[9]; at 33.0 µM,4%
same,growth inhibition,[9]; at 100.0 µM,8%
same,growth inhibition,[10]; [17],-56%
same,growth inhibition,[10]; [18],-74%
same,growth inhibition,[10]; at 50.0 µM,3.2%
same,growth inhibition,[11]; at 1.2 µM,-8%
same,growth inhibition,[11]; at 3.7 µM,-10%
same,growth inhibition,[11]; [17],-74%
same,growth inhibition,[11]; at 11.0 µM,-6%
same,growth inhibition,[11]; at 33.0 µM,-2%
same,growth inhibition,[11]; [18],-70%
same,growth inhibition,[11]; at 50.0 µM,-8.3%
same,growth inhibition,[11]; at 100.0 µM,30%
same,growth inhibition,[12]; at 1.2 µM,0%
same,growth inhibition,[12]; at 3.7 µM,1%
same,growth inhibition,[12]; at 11.0 µM,2%
same,growth inhibition,[12]; at 33.0 µM,5%
same,growth inhibition,[12]; at 100.0 µM,20%
same,growth inhibition,[13]; at 1.2 µM,6%
same,growth inhibition,[13]; at 3.7 µM,8%
same,growth inhibition,[13]; at 11.0 µM,6%
same,growth inhibition,[13]; at 33.0 µM,12%
same,growth inhibition,[13]; at 100.0 µM,27%
same,growth inhibition,[14]; at 1.2 µM,14%
same,growth inhibition,[14]; at 3.7 µM,25%
same,growth inhibition,[14]; at 11.0 µM,30%
same,growth inhibition,[14]; at 33.0 µM,40%
same,growth inhibition,[14]; at 100.0 µM,82% (active)
same,growth inhibition,[15]; [17],-109%
same,growth inhibition,[15]; [18],-48%
same,growth inhibition,[15]; at 50.0 µM,28.1%
same,growth inhibition,[16]; at 1.2 µM,6%
same,growth inhibition,[16]; at 3.7 µM,10%
same,growth inhibition,[16]; at 11.0 µM,18%
same,growth inhibition,[16]; at 33.0 µM,35%
same,growth inhibition,[16]; at 100.0 µM,87% (active)
c1ccc(Cc2cc(-c3ccccc3)n[nH]2)cc1,growth inhibition,[1]; at 1.2 µM,-7%
same,growth inhibition,[1]; at 3.7 µM,-5%
same,growth inhibition,[1]; at 11.0 µM,-12%
same,growth inhibition,[1]; at 33.0 µM,0%
same,growth inhibition,[1]; at 100.0 µM,59%
same,growth inhibition,[2]; at 1.2 µM,-6%
same,growth inhibition,[2]; at 3.7 µM,-10%
same,growth inhibition,[2]; at 11.0 µM,-15%
same,growth inhibition,[2]; at 33.0 µM,-16%
same,growth inhibition,[2]; at 100.0 µM,44%
same,growth inhibition,[3]; at 1.2 µM,-3%
same,growth inhibition,[3]; at 3.7 µM,1%
same,growth inhibition,[3]; at 11.0 µM,5%
same,growth inhibition,[3]; at 33.0 µM,22%
same,growth inhibition,[3]; at 100.0 µM,58%
same,growth inhibition,[4]; at 1.2 µM,-4%
same,growth inhibition,[4]; at 3.7 µM,-8%
same,growth inhibition,[4]; at 11.0 µM,-11%
same,growth inhibition,[4]; at 33.0 µM,8%
same,growth inhibition,[4]; at 100.0 µM,50%
same,growth inhibition,[5]; at 1.2 µM,-10%
same,growth inhibition,[5]; at 3.7 µM,-19%
same,growth inhibition,[5]; [17],-136%
same,growth inhibition,[5]; at 11.0 µM,7%
same,growth inhibition,[5]; at 33.0 µM,5%
same,growth inhibition,[5]; [18],31%
same,growth inhibition,[5]; at 50.0 µM,97% (active)
same,growth inhibition,[5]; at 100.0 µM,60%
same,growth inhibition,[6]; at 1.2 µM,2%
same,growth inhibition,[6]; at 3.7 µM,-4%
same,growth inhibition,[6]; [17],-51%
same,growth inhibition,[6]; at 11.0 µM,-23%
same,growth inhibition,[6]; at 33.0 µM,-11%
same,growth inhibition,[6]; [18],-13%
same,growth inhibition,[6]; at 50.0 µM,97% (active)
same,growth inhibition,[6]; at 100.0 µM,43%
same,growth inhibition,[7]; at 1.2 µM,-3%
same,growth inhibition,[7]; at 3.7 µM,-4%
same,growth inhibition,[7]; at 11.0 µM,-7%
same,growth inhibition,[7]; at 33.0 µM,6%
same,growth inhibition,[7]; at 100.0 µM,58%
same,growth inhibition,[8]; [17],-64%
same,growth inhibition,[8]; [18],46%
same,growth inhibition,[8]; at 50.0 µM,89.8% (active)
same,growth inhibition,[9]; at 1.2 µM,-8%
same,growth inhibition,[9]; at 3.7 µM,-8%
same,growth inhibition,[9]; at 11.0 µM,-14%
same,growth inhibition,[9]; at 33.0 µM,0%
same,growth inhibition,[9]; at 100.0 µM,55%
same,growth inhibition,[10]; [17],-72%
same,growth inhibition,[10]; [18],-13%
same,growth inhibition,[10]; at 50.0 µM,70.4% (active)
same,growth inhibition,[11]; at 1.2 µM,-15%
same,growth inhibition,[11]; at 3.7 µM,-5%
same,growth inhibition,[11]; [17],-59%
same,growth inhibition,[11]; at 11.0 µM,9%
same,growth inhibition,[11]; at 33.0 µM,37%
same,growth inhibition,[11]; [18],62%
same,growth inhibition,[11]; at 50.0 µM,93.8% (active)
same,growth inhibition,[11]; at 100.0 µM,80% (active)
same,growth inhibition,[12]; at 1.2 µM,-3%
same,growth inhibition,[12]; at 3.7 µM,-4%
same,growth inhibition,[12]; at 11.0 µM,-7%
same,growth inhibition,[12]; at 33.0 µM,10%
same,growth inhibition,[12]; at 100.0 µM,52%
same,growth inhibition,[13]; at 1.2 µM,4%
same,growth inhibition,[13]; at 3.7 µM,-12%
same,growth inhibition,[13]; at 11.0 µM,-11%
same,growth inhibition,[13]; at 33.0 µM,5%
same,growth inhibition,[13]; at 100.0 µM,55%
same,growth inhibition,[14]; at 1.2 µM,-3%
same,growth inhibition,[14]; at 3.7 µM,-11%
same,growth inhibition,[14]; at 11.0 µM,-5%
same,growth inhibition,[14]; at 33.0 µM,27%
same,growth inhibition,[14]; at 100.0 µM,69%
same,growth inhibition,[15]; [17],-125%
same,growth inhibition,[15]; [18],9%
same,growth inhibition,[15]; at 50.0 µM,96.8% (active)
same,growth inhibition,[16]; at 1.2 µM,-5%
same,growth inhibition,[16]; at 3.7 µM,-4%
same,growth inhibition,[16]; at 11.0 µM,-1%
same,growth inhibition,[16]; at 33.0 µM,19%
same,growth inhibition,[16]; at 100.0 µM,61%

# — PubChem BioAssay (NCI)
